We go through 16 compounds from PubChem BioAssay (EPA / NIEHS).

Experiment [1] deals with human AMP-activated Protein Kinase, alpha 1 (AMPKa1), PRKAA1 (gene 5562) (UniProt Q13131). In words: NVS_ENZ_hAMPKa1: NovaScreen (NVS) Enzymatic Assay for human AMP-activated Protein Kinase, alpha 1 (AMPKa1) (AID 2283130). An outline of the steps:
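Recombinant human AMPKα1 activity was measured cell-free by fluorescent substrate conversion with electrophoretic mobility-shift separation, 1 h after dosing. Duplicate single-point screening was at 25 uM; actives (≥30% inhibition) were retested in concentration-response up to 50 uM.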

In experiment [2] the target is human Acid Phosphatase 1 (ACP1), ACP1 (gene 52) (UniProt P24666). The experiment can be described thus: NVS_ENZ_hACP1: NovaScreen (NVS) Enzymatic Assay for human Acid Phosphatase 1 (ACP1) (AID 2283136). An outline of the steps: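 Recombinant enzyme expressed in Sf9 cells, tested cell-free; activity read by fluorescence with electrophoretic mobility shift separation of substrate and product, 1.5 h after dosing. Primary screen in duplicate at 25 uM, actives then run in concentration series; loss of signal versus DMSO.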

The target in experiment [3] is human Beta-secretase (BACE), BACE1 (gene 23621) (UniProt P56817). The experiment can be described thus: NVS_ENZ_hBACE: NovaScreen (NVS) Enzymatic Assay for human Beta-secretase (BACE) (AID 2283140).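 Also: hits are inhibitors that reduce fluorescent substrate signal versus DMSO.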 An outline of the steps:
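Compounds were first tested in duplicate at 25 uM, then actives in concentration series, against recombinant BACE1 from SF9 cells. Enzyme activity was measured by fluorescence intensity 1 hour after dosing, with DMSO as negative control.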

The target in experiment [4] is human AKT serine/threonine Kinase 2 (AKT2), AKT2 (gene 208) (UniProt P31751). The experiment can be described thus: NVS_ENZ_hAKT2: NovaScreen (NVS) Enzymatic Assay for human AKT serine/threonine Kinase 2 (AKT2) (AID 2283141). An outline of the steps: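 Cell-free fluorescence/electrophoretic mobility shift readout of recombinant human AKT2 activity, 1 h after chemical dosing. Duplicate primary screen at 25 uM, then singleton concentration-response up to 50 uM; loss of signal versus DMSO baseline.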

Experiment [5] concerns the target human Caspase 8 (CASP8), CASP8 (gene 841) (UniProt Q14790). The experiment can be described thus: NVS_ENZ_hCASP8: NovaScreen (NVS) Enzymatic Assay for human Caspase 8 (CASP8) (AID 2283146). The essentials:
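E. coli-expressed enzyme was used in a cell-free fluorogenic substrate assay read 1 h after dosing. Loss of signal was scored relative to DMSO, and the primary screen was run in duplicate at 25 uM.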

For experiment [6], the target named is human Colony Stimulating Factor 1 Receptor (CSF1R), CSF1R (gene 1436) (UniProt P07333). In words: NVS_ENZ_hCSF1R: NovaScreen (NVS) Enzymatic Assay for human Colony Stimulating Factor 1 Receptor (CSF1R) (AID 2283150). The essentials: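 Cell-free recombinant human CSF1R kinase with fluorescent substrate, product separated by electrophoretic mobility shift; read 1 h after dosing. Primary screen at 25 uM in duplicate, actives then in concentration-response up to 50 uM, relative to DMSO.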

Experiment [7] concerns the target human Dual Specificity Protein Phosphatase 3 (DUSP3), DUSP3 (gene 1845) (UniProt P51452). In words: NVS_ENZ_hDUSP3: NovaScreen (NVS) Enzymatic Assay for human Dual Specificity Protein Phosphatase 3 (DUSP3) (AID 2283152).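 Also: phosphatase activity of recombinant human DUSP3 on a fluorogenic substrate without cells.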 The essentials:
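Cell-free assay with recombinant human DUSP3 and fluorogenic substrate, read by fluorescence intensity. Primary screen ran duplicate at 25 uM; actives followed up in concentration series; loss of signal versus DMSO scored.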

For experiment [8], the target named is human Elastase, ELANE (gene 1991) (UniProt P08246). The experiment can be described thus: NVS_ENZ_hElastase: NovaScreen (NVS) Enzymatic Assay for human Elastase (AID 2283153). An outline of the steps:
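Cell-free elastase from human neutrophils, 1.5 h after dosing, activity read by absorbance. Primary screen in duplicate at 25 uM; hits (e.g., 30% inhibition) rerun in singleton concentration-response up to 50 uM, fitted versus DMSO.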

The target of the next experiment is Caspase-1 (Homo sapiens) (UniProt P29466). In words: NVS_ENZ_hCASP1: NovaScreen (NVS) Enzymatic Assay for human Caspase 1 (CASP1) (AID 2283132). The essentials: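 Cell-free enzymatic assay with E. coli-expressed recombinant protein; fluorescence intensity read 1 hour after dosing. Single-concentration duplicate screen at 25 uM, then concentration-response up to 50 uM; activity fitted relative to DMSO, loss of signal meaning inhibition.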

For another experiment, the target named is CDK2 (gene 1017) (UniProt P24941). In words: NVS_ENZ_hCDK2: NovaScreen (NVS) Enzymatic Assay for human Cyclin-Cependent Kinase 2 (CDK2) (AID 2283144). The essentials: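 Cell-free recombinant human CDK2 with fluorescent substrate, product separated by electrophoretic mobility shift; 1 hr read. Primary screen at 25 uM in duplicate, actives retested in concentration-response up to 50 uM; loss of signal versus DMSO.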

The target of experiment [9] is human Caspase 10 (CASP10), CASP10 (gene 843) (UniProt Q92851). The experiment can be described thus: NVS_ENZ_hCASP10: NovaScreen (NVS) Enzymatic Assay for human Caspase 10 (CASP10) (AID 2283133). An outline of the steps:
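Recombinant human caspase-10 from E. coli, cell-free fluorogenic substrate assay read 1 h after dosing. Primary duplicate screen at 25 uM; hits (e.g. ≥30% inhibition) run singly in concentration-response up to 50 uM, normalised to DMSO.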

Experiment [10] has as its target human AKT serine/threonine Kinase 1 (AKT1), AKT1 (gene 207) (UniProt P31749). The experiment can be described thus: NVS_ENZ_hAKT1: NovaScreen (NVS) Enzymatic Assay for human AKT serine/threonine Kinase 1 (AKT1) (AID 2283138). An outline of the steps:
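Recombinant AKT1, specific substrate, cell-free; 1 h; fluorescence intensity/electrophoretic mobility shift. Duplicate single-point 25 uM, then singleton CRC max 50 uM. DMSO = negative control/baseline; signal loss = inhibition.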

Experiment [11] has as its target human Caspase 2 (CASP2), CASP2 (gene 835) (UniProt P42575). In words: NVS_ENZ_hCASP2: NovaScreen (NVS) Enzymatic Assay for human Caspase 2 (CASP2) (AID 2283135). The essentials: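 E. coli-expressed enzyme in a cell-free protease assay, fluorescence read 1 h after dosing. Compounds at 25 uM in duplicate, with concentration-response up to 50 uM for hits; loss of signal against DMSO baseline.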

Experiment [12] addresses human Casein Kinase 2- alpha 2 beta 2 (CK2a2b2), CSNK2A1 (gene 1457) (UniProt P68400). In words: NVS_ENZ_hCK2a2b2: NovaScreen (NVS) Enzymatic Assay for human Casein Kinase 2- alpha 2 beta 2 (CK2a2b2) (AID 2283147). The essentials: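 Cell-free recombinant CK2 α2β2 holoenzyme with a fluorescent peptide substrate; product separated by electrophoretic mobility shift and read 1 h after dosing. Single-point screen at 25 uM in duplicate; actives were followed with concentration-response up to 50 uM versus DMSO.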

In experiment [13] the target is human Caspase 5 (CASP5), CASP5 (gene 838) (UniProt P51878). The experiment can be described thus: NVS_ENZ_hCASP5: NovaScreen (NVS) Enzymatic Assay for human Caspase 5 (CASP5) (AID 2283137). An outline of the steps: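 E. coli-derived enzyme, cell-free, 2 h incubation, fluorescence intensity. 25 uM duplicate single-point; hits → concentration series to 50 uM. DMSO baseline, positive/negative controls on every plate.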

In experiment [14] the target is human Casein Kinase 1-delta (CK1D), CSNK1D (gene 1453) (UniProt P48730). In words: NVS_ENZ_hCK1D: NovaScreen (NVS) Enzymatic Assay for human Casein Kinase 1-delta (CK1D) (AID 2283148). The essentials:
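Recombinant human CK1-delta, cell-free; fluorescent substrate with electrophoretic mobility-shift separation of product, read 1 h after dosing. Single 25 uM duplicate screen, then concentration-response up to 50 uM; loss of signal vs DMSO.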

Experiment [15] concerns the target human Ephrin type-B Receptor 1 (EphB1), EPHB1 (gene 2047) (UniProt P54762). The experiment can be described thus: NVS_ENZ_hEphB1: NovaScreen (NVS) Enzymatic Assay for human Ephrin type-B Receptor 1 (EphB1) (AID 2283154). The essentials: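 Cell-free kinase assay with recombinant enzyme, fluorescent substrate and electrophoretic mobility-shift separation of substrate and product; read 1 h after dosing. Single-concentration duplicate screen at 25 uM; loss of signal versus DMSO baseline.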

In a further experiment the target is Caspase-3 (Homo sapiens) (UniProt P42574). The experiment can be described thus: NVS_ENZ_hCASP3: NovaScreen (NVS) Enzymatic Assay for human Caspase 3 (CASP3) (AID 2283139). An outline of the steps:
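Recombinant human caspase-3 from E. coli with a fluorogenic substrate, read by fluorescence 1 h after dosing. Primary screen in duplicate at 25 uM. Actives (for example ≥30% inhibition) rerun as concentration-response up to 50 uM.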

Experiment [16] deals with human Aurora Kinase A - serine/threonine-protein Kinase 6 (AurA), AURKA (gene 6790) (UniProt O14965). In words: NVS_ENZ_hAurA: NovaScreen (NVS) Enzymatic Assay for human Aurora Kinase A - serine/threonine-protein Kinase 6 (AurA) (AID 2283142). An outline of the steps:
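Cell-free enzymatic assay with human Aurora A, 1 hour after dosing. Fluorescent substrate turnover detected after electrophoretic mobility shift separation of substrate and product. Screened at 25 uM, actives retested in concentration-response up to 50 uM.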

Experiment [17] has as its target human Epidermal Growth Factor Receptor (EGFR), EGFR (gene 1956) (UniProt P00533). In words: NVS_ENZ_hEGFR: NovaScreen (NVS) Enzymatic Assay for human Epidermal Growth Factor Receptor (EGFR) (AID 2283151). An outline of the steps:
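Cell-free kinase assay, fluorescence plus electrophoretic mobility shift separating substrate and product, read 1 hour after dosing; loss of signal vs DMSO. Duplicate screen at 25 uM, then concentration-response to 50 uM.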

Where “and” joins values, the source holds several entries; their conditions need not be identical. Equal entries are not always repeated. Inconclusive results are not listed. A structure can be active in one record and inactive in another. Calls of active or inactive are those of the source. The calls were made as follows: active = hit-call score of the fitted dose curve at least 0.9, where 1 is the maximum; inconclusive = response in the unintended direction; inactive = score below 0.9.

Chain of human AKT serine/threonine Kinase 1 (AKT1), AKT1 (gene 207) (P31749 whole entry, looked up): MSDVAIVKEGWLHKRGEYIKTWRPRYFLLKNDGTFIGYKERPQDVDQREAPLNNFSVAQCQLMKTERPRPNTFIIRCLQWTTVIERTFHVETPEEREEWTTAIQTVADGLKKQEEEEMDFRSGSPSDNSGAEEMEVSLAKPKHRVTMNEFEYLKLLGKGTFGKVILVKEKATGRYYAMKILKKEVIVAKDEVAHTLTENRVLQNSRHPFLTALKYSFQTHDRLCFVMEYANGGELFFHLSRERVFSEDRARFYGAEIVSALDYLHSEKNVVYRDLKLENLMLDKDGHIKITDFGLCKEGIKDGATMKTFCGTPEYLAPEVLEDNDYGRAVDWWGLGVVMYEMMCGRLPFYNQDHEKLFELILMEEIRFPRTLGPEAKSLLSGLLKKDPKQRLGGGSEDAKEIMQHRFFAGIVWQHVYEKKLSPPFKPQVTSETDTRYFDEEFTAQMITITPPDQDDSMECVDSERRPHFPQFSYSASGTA
Chain of human Elastase, ELANE (gene 1991) (P08246 whole entry, looked up): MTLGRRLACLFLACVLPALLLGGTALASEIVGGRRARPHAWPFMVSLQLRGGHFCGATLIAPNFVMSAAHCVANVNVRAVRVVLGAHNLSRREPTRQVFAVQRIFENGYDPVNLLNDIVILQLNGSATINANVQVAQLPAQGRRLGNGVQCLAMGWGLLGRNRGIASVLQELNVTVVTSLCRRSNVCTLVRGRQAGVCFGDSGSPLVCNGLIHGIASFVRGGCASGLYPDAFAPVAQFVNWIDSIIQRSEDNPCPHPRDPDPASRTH
Chain of human Dual Specificity Protein Phosphatase 3 (DUSP3), DUSP3 (gene 1845) (P51452 whole entry, looked up): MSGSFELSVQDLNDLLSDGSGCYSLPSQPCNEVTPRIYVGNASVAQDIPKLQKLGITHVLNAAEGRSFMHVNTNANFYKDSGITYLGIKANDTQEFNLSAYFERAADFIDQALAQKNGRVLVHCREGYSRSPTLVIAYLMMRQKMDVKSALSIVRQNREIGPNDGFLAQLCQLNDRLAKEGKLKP
Chain of human Caspase 5 (CASP5), CASP5 (gene 838) (P51878 whole entry, looked up): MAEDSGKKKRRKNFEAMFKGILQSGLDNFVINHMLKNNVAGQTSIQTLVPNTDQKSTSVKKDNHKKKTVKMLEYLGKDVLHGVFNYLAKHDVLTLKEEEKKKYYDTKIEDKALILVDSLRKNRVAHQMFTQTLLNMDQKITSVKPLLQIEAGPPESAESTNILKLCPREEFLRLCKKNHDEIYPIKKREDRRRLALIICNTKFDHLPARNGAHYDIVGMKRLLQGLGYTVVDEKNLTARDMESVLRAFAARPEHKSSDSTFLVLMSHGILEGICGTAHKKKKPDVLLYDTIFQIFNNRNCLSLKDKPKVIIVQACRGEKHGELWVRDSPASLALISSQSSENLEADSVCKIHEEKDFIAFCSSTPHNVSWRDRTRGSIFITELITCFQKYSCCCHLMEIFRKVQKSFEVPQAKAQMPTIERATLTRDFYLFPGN
Chain of human Casein Kinase 1-delta (CK1D), CSNK1D (gene 1453) (P48730 whole entry, looked up): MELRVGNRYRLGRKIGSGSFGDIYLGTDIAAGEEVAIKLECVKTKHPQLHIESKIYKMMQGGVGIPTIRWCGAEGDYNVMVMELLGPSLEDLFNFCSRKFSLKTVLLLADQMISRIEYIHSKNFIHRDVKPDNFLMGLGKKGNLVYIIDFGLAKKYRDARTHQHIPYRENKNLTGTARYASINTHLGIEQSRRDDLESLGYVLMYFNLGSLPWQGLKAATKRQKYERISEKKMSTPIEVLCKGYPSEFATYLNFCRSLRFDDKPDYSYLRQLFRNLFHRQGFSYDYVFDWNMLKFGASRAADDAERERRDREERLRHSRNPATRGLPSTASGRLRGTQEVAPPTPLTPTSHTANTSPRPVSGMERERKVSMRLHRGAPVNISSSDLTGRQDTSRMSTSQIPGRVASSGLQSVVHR
Chain of human AMP-activated Protein Kinase, alpha 1 (AMPKa1), PRKAA1 (gene 5562) (Q13131 whole entry, looked up): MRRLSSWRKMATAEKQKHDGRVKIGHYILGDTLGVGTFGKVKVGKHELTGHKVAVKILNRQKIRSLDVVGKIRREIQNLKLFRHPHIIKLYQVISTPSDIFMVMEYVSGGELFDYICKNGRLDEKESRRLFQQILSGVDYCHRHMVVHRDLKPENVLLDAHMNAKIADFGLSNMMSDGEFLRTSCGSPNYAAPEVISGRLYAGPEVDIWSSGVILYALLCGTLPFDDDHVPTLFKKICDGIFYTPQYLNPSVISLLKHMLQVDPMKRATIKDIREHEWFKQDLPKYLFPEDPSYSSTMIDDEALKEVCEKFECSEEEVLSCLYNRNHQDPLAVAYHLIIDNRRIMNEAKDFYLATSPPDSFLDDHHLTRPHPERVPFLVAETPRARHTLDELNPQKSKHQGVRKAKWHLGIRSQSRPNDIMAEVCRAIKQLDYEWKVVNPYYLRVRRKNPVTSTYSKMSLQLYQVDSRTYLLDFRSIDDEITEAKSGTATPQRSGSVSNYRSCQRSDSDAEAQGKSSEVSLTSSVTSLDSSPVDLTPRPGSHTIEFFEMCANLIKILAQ
Chain of human Acid Phosphatase 1 (ACP1), ACP1 (gene 52) (P24666 whole entry, looked up): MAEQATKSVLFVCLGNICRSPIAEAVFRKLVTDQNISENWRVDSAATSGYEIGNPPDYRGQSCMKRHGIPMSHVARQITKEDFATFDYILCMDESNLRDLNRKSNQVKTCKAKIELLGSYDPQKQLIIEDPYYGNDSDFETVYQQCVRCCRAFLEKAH
Chain of human Caspase 10 (CASP10), CASP10 (gene 843) (Q92851 whole entry, looked up): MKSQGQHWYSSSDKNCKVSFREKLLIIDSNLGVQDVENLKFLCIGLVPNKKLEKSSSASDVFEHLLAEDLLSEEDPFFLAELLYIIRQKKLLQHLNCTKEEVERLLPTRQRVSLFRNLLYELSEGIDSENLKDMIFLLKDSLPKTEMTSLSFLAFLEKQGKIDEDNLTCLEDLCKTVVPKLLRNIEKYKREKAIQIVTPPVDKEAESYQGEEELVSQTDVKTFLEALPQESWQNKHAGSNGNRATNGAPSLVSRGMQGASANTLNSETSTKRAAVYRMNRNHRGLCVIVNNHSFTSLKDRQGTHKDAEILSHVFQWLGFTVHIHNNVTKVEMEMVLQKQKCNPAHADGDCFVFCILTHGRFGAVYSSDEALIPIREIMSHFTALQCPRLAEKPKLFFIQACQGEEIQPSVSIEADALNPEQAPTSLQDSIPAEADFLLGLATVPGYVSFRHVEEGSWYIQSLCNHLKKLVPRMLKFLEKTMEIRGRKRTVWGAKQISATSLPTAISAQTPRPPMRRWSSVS
Chain of human Caspase 8 (CASP8), CASP8 (gene 841) (Q14790 whole entry, looked up): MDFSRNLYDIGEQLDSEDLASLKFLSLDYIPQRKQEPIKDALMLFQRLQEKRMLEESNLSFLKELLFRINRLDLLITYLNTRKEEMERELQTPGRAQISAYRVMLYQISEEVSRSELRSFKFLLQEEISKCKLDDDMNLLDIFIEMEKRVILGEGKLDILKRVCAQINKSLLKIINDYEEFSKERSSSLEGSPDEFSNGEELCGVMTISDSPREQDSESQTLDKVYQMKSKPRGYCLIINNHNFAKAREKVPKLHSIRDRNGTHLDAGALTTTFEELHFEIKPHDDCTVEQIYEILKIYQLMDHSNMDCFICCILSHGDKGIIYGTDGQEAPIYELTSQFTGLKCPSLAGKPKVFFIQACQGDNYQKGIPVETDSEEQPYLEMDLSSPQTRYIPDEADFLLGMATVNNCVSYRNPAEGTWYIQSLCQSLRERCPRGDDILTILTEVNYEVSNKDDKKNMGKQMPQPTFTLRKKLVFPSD
Chain of human Beta-secretase (BACE), BACE1 (gene 23621) (P56817 whole entry, looked up): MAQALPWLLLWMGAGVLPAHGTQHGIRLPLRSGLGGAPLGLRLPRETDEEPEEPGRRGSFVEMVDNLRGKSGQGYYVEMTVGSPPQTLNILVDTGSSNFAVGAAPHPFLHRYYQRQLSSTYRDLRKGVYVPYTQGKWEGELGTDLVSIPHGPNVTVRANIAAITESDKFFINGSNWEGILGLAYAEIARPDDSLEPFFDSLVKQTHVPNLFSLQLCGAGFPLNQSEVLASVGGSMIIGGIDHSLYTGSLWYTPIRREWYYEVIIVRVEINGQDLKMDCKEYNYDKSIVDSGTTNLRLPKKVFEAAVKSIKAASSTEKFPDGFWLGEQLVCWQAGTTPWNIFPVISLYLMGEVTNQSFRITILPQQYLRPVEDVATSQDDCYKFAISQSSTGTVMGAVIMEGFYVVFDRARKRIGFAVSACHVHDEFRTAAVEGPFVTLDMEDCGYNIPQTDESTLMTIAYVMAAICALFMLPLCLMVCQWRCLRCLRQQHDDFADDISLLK
Chain of human Colony Stimulating Factor 1 Receptor (CSF1R), CSF1R (gene 1436) (P07333 whole entry, looked up): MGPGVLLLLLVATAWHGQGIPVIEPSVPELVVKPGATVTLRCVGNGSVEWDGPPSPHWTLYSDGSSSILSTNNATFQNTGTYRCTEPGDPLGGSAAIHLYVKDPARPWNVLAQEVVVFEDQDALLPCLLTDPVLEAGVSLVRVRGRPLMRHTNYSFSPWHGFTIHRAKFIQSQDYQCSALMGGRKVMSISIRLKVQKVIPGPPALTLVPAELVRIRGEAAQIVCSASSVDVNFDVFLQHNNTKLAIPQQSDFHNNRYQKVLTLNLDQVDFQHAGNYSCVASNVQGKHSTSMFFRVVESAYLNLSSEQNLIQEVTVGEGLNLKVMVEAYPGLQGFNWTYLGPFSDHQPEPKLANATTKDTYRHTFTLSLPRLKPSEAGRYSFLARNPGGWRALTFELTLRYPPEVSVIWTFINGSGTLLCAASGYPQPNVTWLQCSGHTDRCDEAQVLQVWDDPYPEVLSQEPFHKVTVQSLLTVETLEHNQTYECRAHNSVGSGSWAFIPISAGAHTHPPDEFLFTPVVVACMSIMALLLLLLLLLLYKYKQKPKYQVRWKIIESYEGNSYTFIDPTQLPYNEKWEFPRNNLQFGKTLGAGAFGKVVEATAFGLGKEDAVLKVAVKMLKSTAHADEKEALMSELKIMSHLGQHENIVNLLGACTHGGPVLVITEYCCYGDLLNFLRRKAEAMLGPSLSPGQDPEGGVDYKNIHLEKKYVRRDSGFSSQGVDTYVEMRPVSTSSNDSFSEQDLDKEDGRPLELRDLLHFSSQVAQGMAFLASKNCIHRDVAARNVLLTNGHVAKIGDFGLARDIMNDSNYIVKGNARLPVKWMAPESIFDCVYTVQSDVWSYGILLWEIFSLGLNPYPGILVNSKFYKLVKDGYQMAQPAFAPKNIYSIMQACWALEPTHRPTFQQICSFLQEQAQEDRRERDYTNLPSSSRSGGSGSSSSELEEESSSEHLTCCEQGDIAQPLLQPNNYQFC

On to `Oc1cc(Cl)ccc1Oc1ccc(Cl)cc1Cl`, for which the call in experiment [1], in experiment [2], in experiment [3], in [5], in experiment [6] and in experiment [7] was inactive. For the same compound, in experiment [8], the call was inactive. In addition, the AC50 – broadly, the concentration giving half of the maximal activity seen – in experiment [3] was 25.5 µM (active) and 28.2 µM (active) and 7.92 µM (active); in experiment [4], 41.4 µM (active).

Turning to `O=C(NC(=O)c1c(F)cccc1F)Nc1ccc(OC(F)(F)C(F)OC(F)(F)F)c(Cl)c1` (stereo not drawn), the compound was called inactive in [8].

Consider `CN1CSC(=S)N(C)C1`, for which the compound was classed as inactive (with Caspase-1 (Homo sapiens); in experiment [4]; in the experiment with CDK2 (gene 1017)).

With `COC(=O)c1ccccc1S(=O)(=O)NC(=O)N(C)c1nc(C)nc(OC)n1`, the AC50 in [9] was 6.07 µM (active). Moreover, the result in [10] and in experiment [4] was inactive.

With `COP(=S)(OC)Oc1ccc([N+](=O)[O-])cc1`, the result in experiment [8] was inactive.

On to `C#CCN1C(=O)COc2cc(F)c(N3C(=O)C4=C(CCCC4)C3=O)cc21`, for which the compound was classed as inactive in [11] and in experiment [2].

`CCC(C)(NC(=O)c1cc(Cl)c(C)c(Cl)c1)C(=O)CCl` (stereo not drawn): the compound was classed as inactive in experiment [12].

With `COc1nn(CSP(=S)(OC)OC)c(=O)s1`, in experiment [5], the compound was called inactive.

Regarding `Oc1ccc(Cl)cc1Cc1ccccc1`, the compound was called inactive in experiment [1], in experiment [13], in experiment [10], in experiment [7] and in experiment [15]. The AC50 was 18.9 µM (active) [middle of 6 runs] in [3]; 25.2 µM (active) and 21.9 µM (active) in [14].

As for `C[C@H]1[C@H](c2ccc(Cl)cc2)SC(=O)N1C(=O)NC1CCCCC1`, the outcome (in the experiment with Caspase-3 (Homo sapiens); in [5]) was inactive.

As for `Clc1ccccc1-c1nnc(-c2ccccc2Cl)nn1`, the compound was classed as inactive in [4].

`O=C1c2ccccc2C(=O)N1SC(Cl)(Cl)Cl`: the result (in the experiment with Caspase-3 (Homo sapiens); in [5]) was inactive.

`CC(C)(C)C(O)C(Oc1ccc(Cl)cc1)n1cncn1` (stereo not drawn): the compound was classed as inactive in experiment [1], in experiment [2] and in experiment [6].

Consider `O=S(=O)(O)C(F)(F)C(F)(F)C(F)(F)C(F)(F)C(F)(F)C(F)(F)C(F)(F)C(F)(F)F`, for which the AC50 in experiment [1] is 15.7 µM (active) and 5.63 µM (active); in experiment [2] it was 24.7 µM (active); in experiment [13] it was 26.7 µM (active) [middle of 4 runs]; in experiment [10] it was 46.7 µM (active); in [3], 2.29 µM (active) and 2.36 µM (active) and 8.91 µM (active); in experiment [16] it was 25.4 µM (active) and 27.4 µM (active). For the same compound, the concentration at half-maximal activity (AC50) in experiment [14] was 22 µM (active) and 39 µM (active); in experiment [6], 18.6 µM (active) and 43.9 µM (active); in experiment [17] it was 25 µM (active) and 17.4 µM (active); in experiment [7], 35.6 µM (active). The result (in the experiment with Caspase-1 (Homo sapiens); in [9]; in experiment [5]; in experiment [7]; in [8]) was inactive.

In the case of `CCCN(CCOc1c(Cl)cc(Cl)cc1Cl)C(=O)n1ccnc1`, the call in experiment [7] was inactive.

For the compound `CCOc1nc(NC)nc(NC(=O)NS(=O)(=O)c2ccccc2C(=O)OC)n1`, in [14], the AC50 was 18.4 µM (active).
